PubChem BioAssay AID1159580 (chemical genetic matrix, 2015)
Values joined by “and” are separate entries in the source; they are usually repeats but may differ in a detail not shown here. Equal entries are not always repeated. Out of some 5,500 compounds screened, about 2,000 (36%) were called active. Inconclusive results (about 18%) are left out. Cut-off read from the data, not from the text of the source: active = normalized growth mostly below about 0.91 (no sharp cut-off); inconclusive = no clear call, values can overlap the other calls; inactive = mostly above about 0.92. The list shows a part of the results.

Experiment: chemical genetic growth profiling, strain panel (AID 1159580);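 note: tested at 20 µM; growth read once vehicle control cultures reached saturation at 30 °C; 1 = growth at the plate median or of vehicle wells; lower values mean less growth of the strain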
Conditions: S. cerevisiae deletion strains, growth OD

Measured: normalized growth

CC1=C(CC(=O)O)c2cc(F)ccc2/C1=C\c1ccc(S(C)=O)cc1 (stereo unspecified)
inactive: locus YAL013W, strain DEP1, active compounds read low 1 | locus YAL021C, strain ccr4, active compounds read low 1.02 | locus YAL026C, strain drs2, active compounds read low 1.02 | locus YAL030W, strain snc1, active compounds read low 1.01 | locus YAL040C, strain CLN3, active compounds read low 0.99 | locus YBL061C, strain skt5, active compounds read low 1.02 | locus YBR009C, strain hhf1, active compounds read low 1.01 | locus YBR021W, strain FUR4, active compounds read low 1.03 | locus YBR023C, strain chs3, active compounds read low 1.02 | locus YBR171W, strain sec66, active compounds read low 1.02 | locus YBR229C, strain ROT2, active compounds read low 1 | locus YBR231C, strain swc5, active compounds read low 1.03 | locus YBR279W, strain paf1, active compounds read low 1.01 | locus YCL011C, strain gbp2, active compounds read low 1.03 | locus YCL016C, strain dcc1, active compounds read low 1.01 | locus YCL029C, strain bik1, active compounds read low 1.02 | locus YCL061C, strain MRC1 (second series), active compounds read low 1.01 | locus YCL061C, strain MRC1, active compounds read low 1.02 | locus YCL069W, strain vba3, active compounds read low 1.02 | locus YCR088W, strain abp1, active compounds read low 1.02 | locus YDL005C, strain med2, active compounds read low 1.02 | locus YDL035C, strain GPR1, active compounds read low 1.01 | locus YDL040C, strain nat1, active compounds read low 1.01 | locus YDL074C, strain BRE1, active compounds read low 0.981 | locus YDL101C, strain DUN1, active compounds read low 1.01 | locus YDL134C, strain PPH21, active compounds read low 0.999 | locus YDL185W, strain tfp1, active compounds read low 1 | locus YDL192W, strain arf1, active compounds read low 1.02 | locus YDR001C, strain nth1, active compounds read low 1.02 | locus YDR069C, strain doa4, active compounds read low 1.01 | locus YDR101C, strain arx1, active compounds read low 1.06 | locus YDR137W, strain rgp1, active compounds read low 1.02 | locus YDR150W, strain NUM1, active compounds read low 0.996 | locus YDR159W, strain sac3, active compounds read low 1.02 | locus YDR162C, strain NBP2, active compounds read low 1.01 | locus YDR195W, strain ref2 1.04 | locus YDR297W, strain sur2, active compounds read low 1.02 | locus YDR318W, strain mcm21, active compounds read low 1.02 | locus YDR334W, strain swr1, active compounds read low 1.02 | locus YDR335W, strain msn5, active compounds read low 1.01 | locus YDR363W, strain ESC2, active compounds read low 0.995 | locus YDR388W, active compounds read low 1.03 | locus YDR392W, strain spt3, active compounds read low 0.996 | locus YDR502C, strain sam2, active compounds read low 1.02 | locus YEL003W, strain gim4, active compounds read low 1.02 | locus YEL037C, strain rad23, active compounds read low 1.02 | locus YEL061C, strain CIN8 (second series), active compounds read low 1.03 | locus YEL061C, strain CIN8, active compounds read low 1.01 | locus YER002W, strain NOP16, active compounds read low 0.993 | locus YER015W, strain faa2, active compounds read low 1.01 | locus YER016W, strain bim1, active compounds read low 1 | locus YER110C, active compounds read low 1.03 | locus YER111C, strain swi4, active compounds read low 1.03 | locus YER155C, strain BEM2 (second series), active compounds read low 1.03 | locus YER155C, strain BEM2, active compounds read low 1.01 | locus YER167W, strain BCK2, active compounds read low 1.01 | locus YFR010W, strain ubp6, active compounds read low 1.02 | locus YGL078C, strain dbp3, active compounds read low 1.02 | locus YGL086W, strain mad1, active compounds read low 1.01 | locus YGL167C, strain pmr1, active compounds read low 1.03 | locus YGL173C, strain kem1, active compounds read low 1.02 | locus YGL227W, strain vid30, active compounds read low 1.03 | locus YGL240W, strain doc1, active compounds read low 1.01 | locus YGL248W, strain PDE1, active compounds read low 0.999 | locus YGL253W, strain hxk2, active compounds read low 1.02 | locus YGR078C, strain PAC10, active compounds read low 1.01 and 0.998 | locus YGR135W, strain pre9, active compounds read low 1 | locus YGR229C, strain SMI1, active compounds read low 0.977 | locus YGR252W, strain gcn5, active compounds read low 0.982 | locus YHR013C, strain ard1, active compounds read low 1.03 | locus YHR027C, strain rpn1, active compounds read low 1.02 | locus YHR030C, strain SLT2, active compounds read low 1.01 and 0.982 | locus YHR079C, strain IRE1 (second series), active compounds read low 1.03 | locus YHR079C, strain IRE1, active compounds read low 0.988 | locus YHR094C, strain hxt1, active compounds read low 1.02 | locus YHR129C, strain ARP1, active compounds read low 0.996 | locus YHR142W, strain chs7, active compounds read low 1.02 | locus YHR200W, strain rpn10, active compounds read low 1.03 | locus YIL066C, strain RNR3, active compounds read low 1 | locus YIL073C, strain SPO22, active compounds read low 1.04 | locus YIL125W, strain kgd1, active compounds read low 1.02 | locus YIR030C, strain dcg1, active compounds read low 1.02 | locus YJL092W, strain hpr5, active compounds read low 1.02 | locus YJL095W, strain BCK1 (second series), active compounds read low 1.02 | locus YJL095W, strain BCK1, active compounds read low 0.992 and 0.97 | locus YJL115W, strain asf1, active compounds read low 1.03 | locus YJL129C, strain trk1, active compounds read low 1.03 | locus YJL134W, strain LCB3, active compounds read low 1.01 | locus YJL154C, strain vps35, active compounds read low 1.02 | locus YJL164C, strain tpk1, active compounds read low 1.01 | locus YJL166W, strain qcr8, active compounds read low 1.01 | locus YJL168C, strain set2, active compounds read low 1.02 | locus YJL187C, strain SWE1 (second series), active compounds read low 1.01 | locus YJL187C, strain SWE1, active compounds read low 1.02 | locus YJR043C, strain POL32, active compounds read low 1 | locus YJR066W, strain TOR1, active compounds read low 0.924
